High-throughput results from PubChem BioAssay.
N-glyco inh = N-linked glycosylation inhibition | 360,000 compounds, 0.23% hits | D54 ERlucT glycosylation luciferase reporter, 24 h; percent of 100 nM tunicamycin response | reporter increase, % at 12.5 µM | AID 588692;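 active means mean luciferase reporter signal, scaled so untreated is 0 and the glycosylation-blocking control 100, at or above a set limit in every replicate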;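 further: luciferase carries N-glycosylation sites so blocking glycosylation raises the light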
MITF act = MITF TRPM1 promoter activation in melanoma cells; SK-MEL-5 TRPM1-promoter luciferase, 24 h; % of positive control, neutral wells = 0; activation, % at 12.5 µM; 300,000 compounds, 0.75% hits;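 active means mean activation of at least 80% with every replicate also reaching 80%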
Wnt act = activators of Wnt/beta-catenin signaling; 300,000 compounds, 1.2% hits; activation, % at 9.35 µM; Wnt/beta-catenin reporter cell assay, activator, plate reader; in the data active means activation above about 30%, passing the limit was not always enough
PfHsp90 yeast 2 = inhibits growth of yeast expressing Plasmodium falciparum Hsp90 | S. cerevisiae expressing PfHsp90, BacTiter-Glo ATP, 48 h; yeast lacking PDR1 and PDR3 efflux regulators | inhibition, % at 9.4 µM | 310,000 compounds, 0.32% hits;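 active means every replicate shows inhibition above about 80%, whatever the replicate mean, limit read from the data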
TRPM1 prom inh = MITF TRPM1 promoter inhibition in SK-MEL-5 cells; SK-MEL-5 TRPM1 promoter luciferase, 24 h; inhibition, % at 12.5 µM; 330,000 compounds, 0.83% hits; AID 488899;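 active means mean inhibition across replicates of 60% or more, whatever share of single replicates reaches that level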
NSD2 HMT inh = blocks human histone methyltransferase NSD2. 310,000 compounds, 0.54% hits. NSD2 peptide methylation, AlphaScreen, 120 min. O96028. inhibition, % at 12.5 µM; in the data active means inhibition above about 50%
Target sequence (O96028 whole entry, looked up): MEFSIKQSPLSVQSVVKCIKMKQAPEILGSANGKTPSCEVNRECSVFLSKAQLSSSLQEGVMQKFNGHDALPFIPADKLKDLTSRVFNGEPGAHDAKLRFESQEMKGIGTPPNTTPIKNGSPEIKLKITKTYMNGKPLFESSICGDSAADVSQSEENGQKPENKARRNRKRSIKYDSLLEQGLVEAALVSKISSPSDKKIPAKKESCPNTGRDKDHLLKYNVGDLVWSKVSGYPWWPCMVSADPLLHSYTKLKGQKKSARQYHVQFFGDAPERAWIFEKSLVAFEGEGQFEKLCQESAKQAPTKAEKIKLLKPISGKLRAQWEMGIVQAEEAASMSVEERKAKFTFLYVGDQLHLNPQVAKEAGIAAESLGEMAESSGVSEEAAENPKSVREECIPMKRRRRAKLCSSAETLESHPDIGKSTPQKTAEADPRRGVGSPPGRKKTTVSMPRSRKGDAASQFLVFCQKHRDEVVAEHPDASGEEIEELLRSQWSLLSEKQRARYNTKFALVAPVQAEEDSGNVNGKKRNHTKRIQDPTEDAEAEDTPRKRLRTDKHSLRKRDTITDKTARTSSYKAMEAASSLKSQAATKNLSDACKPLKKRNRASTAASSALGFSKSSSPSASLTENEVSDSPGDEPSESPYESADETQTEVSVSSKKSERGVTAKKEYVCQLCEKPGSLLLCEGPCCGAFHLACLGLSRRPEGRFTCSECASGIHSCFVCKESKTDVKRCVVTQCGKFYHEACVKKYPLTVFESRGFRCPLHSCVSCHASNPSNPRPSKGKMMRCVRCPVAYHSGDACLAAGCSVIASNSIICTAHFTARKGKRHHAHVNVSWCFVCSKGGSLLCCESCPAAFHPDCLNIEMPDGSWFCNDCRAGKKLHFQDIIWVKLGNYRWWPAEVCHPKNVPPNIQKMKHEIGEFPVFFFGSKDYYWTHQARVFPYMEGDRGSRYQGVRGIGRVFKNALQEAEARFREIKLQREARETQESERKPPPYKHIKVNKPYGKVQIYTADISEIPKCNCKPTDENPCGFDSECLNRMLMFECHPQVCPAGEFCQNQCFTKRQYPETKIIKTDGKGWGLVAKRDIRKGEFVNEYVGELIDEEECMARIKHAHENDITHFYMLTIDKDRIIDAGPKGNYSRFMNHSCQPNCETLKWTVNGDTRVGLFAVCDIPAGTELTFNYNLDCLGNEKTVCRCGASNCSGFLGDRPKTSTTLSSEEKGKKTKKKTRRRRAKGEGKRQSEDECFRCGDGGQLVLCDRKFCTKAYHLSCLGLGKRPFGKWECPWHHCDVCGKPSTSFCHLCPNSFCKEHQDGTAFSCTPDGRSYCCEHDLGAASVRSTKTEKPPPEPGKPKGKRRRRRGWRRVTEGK
Of the large screens only hits and unclear results are named; the others gave an inactive call. An excerpt weighted towards active compounds, which were near 2.9% of everything screened.

CC(=O)Nc1ccc2oc(-c3ccccc3)nc2c1	Wnt act 64
CN(C)CCCN1C(=O)c2cc3ccccc3cc2C1=O	none (no result: MITF act)
CC1(C)CC(=O)C=C(c2ccc3[nH]ccc3c2)C1	none (no result: NSD2 HMT inh)
Cc1ccc(S(=O)(=O)N2CCCC(C(=O)Nc3ccc(NC(=O)c4ccccn4)cc3)C2)cc1 (stereo not given)	Wnt act 60
Cn1cc([N+](=O)[O-])c(C(=O)NC2CCCC2)n1	none
O=C(NC1CCCCC1)c1cc(-c2ccccc2O)on1	MITF act 123.6 (no result: NSD2 HMT inh)
O=C(Nc1cc(Cl)ccc1F)C1CCCN1S(=O)(=O)c1cccc2cccnc12 (stereo not given)	none (no result: N-glyco inh, MITF act, Wnt act, PfHsp90 yeast 2, TRPM1 prom inh)
COc1ccc(-n2c(SCC(=O)Nc3ccc(S(=O)(=O)Nc4nccs4)cc3)nnc2-c2ccco2)cc1	none (no result: N-glyco inh, MITF act, Wnt act, PfHsp90 yeast 2, TRPM1 prom inh)
O=C(Nc1ccc(Cl)cc1Cl)c1ccc2c(c1)OCCO2	Wnt act 52
COc1ccccc1C(=O)Nc1ccc(NC(=O)C2CCCCC2)nc1	none
CCN(CC)CCNC(=O)c1cc2c(-c3cccc(OC)c3)nn(C)c2s1	none
CC(C)(C)c1csc(NC(=O)c2ccncc2)n1	none
CCCCC(=O)Nc1ccc(C(=O)NNC(=O)c2ccc(C)c(Br)c2)cc1	none
Cc1ccc(-c2cc(C(=O)NN=Cc3cc(Br)ccc3O)[nH]n2)cc1C	none (no result: N-glyco inh, MITF act, Wnt act, PfHsp90 yeast 2, TRPM1 prom inh)
CNS(=O)(=O)c1ccc(NC(=O)c2csc(C)c2)cc1	none
O=C1C(=O)c2ccc(-c3ccccc3)cc2-c2ccccc21	TRPM1 prom inh 104 (no result: Wnt act, PfHsp90 yeast 2)
Cc1ccc(NC(=O)c2cc(N3C(=O)C=CC3=O)ccc2Cl)cc1C	PfHsp90 yeast 2 110
CC(=O)N(C)C1=C(N2CCOCC2)C(=O)c2ccccc2C1=O	TRPM1 prom inh 89, NSD2 HMT inh 98 (no result: Wnt act)
CCCc1cc(C(=O)NC2CCCC2)no1	none (no result: NSD2 HMT inh)
COc1cccc(Nc2nn3c(=O)c4ccccc4nc3s2)c1	MITF act 114 (no result: Wnt act, PfHsp90 yeast 2, NSD2 HMT inh)
COCCSc1ncccc1-c1nc2ccccc2[nH]1	none (no result: N-glyco inh, MITF act, Wnt act, PfHsp90 yeast 2, TRPM1 prom inh)
COc1cccc(Nc2nc(-c3cccc(N4C(=O)c5ccccc5C4=O)c3)cs2)c1	none
Cc1ccc(S(=O)(=O)Nc2c(C)nc3nc(C)[nH]n3c2=O)cc1	none
COc1ccccc1-c1nnc(SCC(=O)NC2CCCCC2)n1C	none
COc1ccc(OC)c2sc(N(CCCN(C)C)C(=O)c3ccc(S(=O)(=O)N4CCc5ccccc5C4)cc3)nc12	none (no result: N-glyco inh, MITF act, Wnt act, PfHsp90 yeast 2, TRPM1 prom inh)
C=C1C(=O)OC2C=C(CO)C3OC3C3OC3(C)CC(OC(=O)/C(=C/C)COC(C)=O)C12 (stereo not given)	TRPM1 prom inh 84.5
Cn1c2ccccc2c(=O)c2cc(C#CC3(O)CCCCC3)ccc21	none (no result: NSD2 HMT inh)
Cn1cc(-c2nnc(-c3ccccc3)o2)c2ccccc21	Wnt act 42
O=C(O)c1cccc2c1-c1ccc([N+](=O)[O-])cc1C2=O	none
Cc1ccc(/C=C/C(=O)c2ccc(N3CCOCC3)cc2)s1	MITF act 91.5
CN(C)c1ccc(/C=C/c2nc3ccccc3s2)cc1	TRPM1 prom inh 77 (no result: Wnt act)
CC(=O)N(C(C)=O)N1C(=O)/C(=C/c2ccc(Cl)cc2)SC1=S	PfHsp90 yeast 2 114 (no result: Wnt act, NSD2 HMT inh)
Cc1ccc(C)c(OCC(=O)O/N=C(\N)c2cccnc2)c1	none
Cc1cc(C)c(CN2CCN(CCCn3cnc(C(=O)Nc4ccc(C)c(C)c4)n3)CC2)c(C)c1	TRPM1 prom inh 84.2 (no result: NSD2 HMT inh)
O=C(O)c1cccc(N/N=C/c2cccs2)c1	TRPM1 prom inh 77
CCNC(=O)O[C@@H]1C=C[C@@H](C#Cc2ccc(C(C)(C)C)cc2)O[C@@H]1COC(C)=O	none (no result: N-glyco inh, MITF act, PfHsp90 yeast 2, TRPM1 prom inh)
O=C1Nc2ccc(Br)cc2C1=Nc1cccnc1	NSD2 HMT inh 66.5 (no result: MITF act, PfHsp90 yeast 2, TRPM1 prom inh)
CN(C)CCCN1C(=O)c2cccc3cccc(c23)C1=O	N-glyco inh 116 (no result: MITF act)
COC(=O)C1=C(C)N(C)C(=NCc2ccc(OC)cc2)NC1c1ccccc1 (stereo not given)	none (no result: N-glyco inh, MITF act, PfHsp90 yeast 2, TRPM1 prom inh, NSD2 HMT inh)
CN(C)CCNC(=O)c1cccc2[nH]c(-c3ccncc3)nc12	N-glyco inh 68.0 (no result: MITF act, NSD2 HMT inh)
Cc1ccccc1NC(=O)C(C)SCc1ccccc1 (stereo not given)	none (no result: MITF act)
O=C(NC1CCCCC1)c1cc(-c2ccc(O)cc2)on1	MITF act 93.2
Cc1ccc(NC(=O)c2ccc3ccccc3n2)cc1S(=O)(=O)N1CCOCC1	none
Cc1ccc(NC2=C(N3CCOCC3)C(=O)c3ccccc3C2=O)cc1	NSD2 HMT inh 101 (no result: Wnt act)
Cc1nc(C)c(-c2csc(Nc3cccc(O)c3)n2)s1	Wnt act 85
Cc1ccc(OCc2cc(C(=O)N3CCN(C4CCCC4)CC3)no2)cc1C	none
CCOC(=O)c1c(C)[nH]c(N=Nc2cccc(OC)c2)c1C	MITF act 130.0, Wnt act 45.0 (no result: PfHsp90 yeast 2, NSD2 HMT inh)
COc1cc(OC)c(NC2=CC(=O)C(=O)c3ccccc32)cc1Cl	TRPM1 prom inh 99
COc1ccc(-c2nn(-c3ccccc3)cc2C(=O)N2CCN(S(=O)(=O)c3ccccc3C#N)CC2)cc1	none (no result: PfHsp90 yeast 2)
COC(=O)CNc1c(-c2ccccn2)nc2ccc(Br)cn12	Wnt act 40 (no result: MITF act, PfHsp90 yeast 2)
CCCc1cc2c(=O)c(-c3ccc4c(c3)OCCO4)coc2cc1OC(=O)c1ccco1	MITF act 84.2 (no result: Wnt act)
CC(C)c1ccc(NC2CCCN(C(=O)c3cccc4nccnc34)C2)cc1 (stereo not given)	none
C[C@H]1CN(C(=O)OC(C)(C)C)CCN1c1ccc(N2CCS(=O)(=O)CC2)c(C#N)c1	none (no result: N-glyco inh, MITF act, PfHsp90 yeast 2, TRPM1 prom inh, NSD2 HMT inh)
O=C(Oc1cccc2cccnc12)c1cccc(N2C(=O)C3C4CCC(C4)C3C2=O)c1 (stereo not given)	none (no result: N-glyco inh, MITF act, PfHsp90 yeast 2, TRPM1 prom inh)
CCC(C)NC(=O)c1cc2cc3ccc(OC)cc3nc2o1 (stereo not given)	MITF act 89
CCOc1ccc(NC(=O)Cc2ccccc2)cc1	MITF act 83, Wnt act 35
O=C(CCc1c[nH]c2ccccc12)Nc1ccc(Nc2cccnc2)c(Br)c1	none (no result: N-glyco inh, MITF act, PfHsp90 yeast 2, TRPM1 prom inh, NSD2 HMT inh)
c1ccc(-c2ccc3[nH]ccc3c2)cc1	MITF act 92.5 (no result: NSD2 HMT inh)
COc1ccc(-c2cn(-c3ccc(OC)cc3)c3[n+]2-c2ccccc2CC3)cc1	TRPM1 prom inh 69
NS(=O)(=O)c1ccc(CCNC(=O)c2cc(-c3cc(Cl)ccc3O)n[nH]2)cc1	none
